Experimental data reported in PubChem BioAssay (NCATS).
Where “and” joins values, the source holds several entries; their conditions need not be identical. Equal entries are not always repeated. Results filed as inconclusive are left out. Calls of active or inactive are those of the source. Unless noted, the call rests on the fitted dose curve; in most records, active means well fitted curve in the direction sought with a large enough effect; inconclusive means small, poorly fitted or top-dose-only effect, or another doubt; inactive means no such curve, though single readings can be large; an effect the other way counts as inactive or inconclusive.

What was measured:
[1] = biological target: Cytochrome P450 2D6 (Homo sapiens) (UniProt P10635); assay: Cytochrome P450 family 2 subfamily D member 6 (CYP2D6) small molecule antagonists: luciferase biochemical (cell-free) qHTS assay (AID 1645840; active means well fitted curve in the direction sought with a large enough effect in the repeat runs; an effect the other way counts as inactive or inconclusive; further: nearly all actives have a fitted effect of over 55% in size)
In short: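 P450-Glo luminescent screen: recombinant CYP2D6 enzyme–proluciferin substrate mix preincubated with compound 10 min at room temperature, then NADPH regeneration added for 1 h at room temperature. Detection reagent added for 20 min; luciferin light read as relative luminescence units.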

[2] = biological target: Cytochrome P450 2C9 (Homo sapiens) (UniProt P11712); assay: Cytochrome P450 family 2 subfamily C member 9 (CYP2C9) small molecule antagonists: luciferase biochemical (cell-free) qHTS assay (AID 1645842; active means well fitted curve in the direction sought with a large enough effect in the repeat runs; an effect the other way counts as inactive or inconclusive; further: nearly all actives have a fitted effect of over 55% in size)
In short: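 Luminescence, after 20 min with luciferin detection reagent, reflected CYP2C9 turnover during a 1 h NADPH-driven reaction at 37C. Enzyme-substrate mix contained 0.4% bovine serum albumin and was preincubated with compound 10 min at room temperature.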

[3] = Primary qHTS for inhibitors of nuclear receptor binding SET domain protein 2 (NSD2) in an isogenic RCH-ACV NSD2 p.E1099K mutant (9B) (AID 1645876); further: nearly all actives have a fitted effect of over 70% in size
[4] = Primary qHTS for inhibitors of nuclear receptor binding SET domain protein 2 (NSD2) in an RCH-ACV wild type WT cells (2C) (AID 1645877); further: nearly all actives have a fitted effect of over 70% in size
Potency means the concentration at half of the fitted maximal effect.

Cytochrome P450 2C9 (Homo sapiens), sequence (P11712 whole entry, looked up): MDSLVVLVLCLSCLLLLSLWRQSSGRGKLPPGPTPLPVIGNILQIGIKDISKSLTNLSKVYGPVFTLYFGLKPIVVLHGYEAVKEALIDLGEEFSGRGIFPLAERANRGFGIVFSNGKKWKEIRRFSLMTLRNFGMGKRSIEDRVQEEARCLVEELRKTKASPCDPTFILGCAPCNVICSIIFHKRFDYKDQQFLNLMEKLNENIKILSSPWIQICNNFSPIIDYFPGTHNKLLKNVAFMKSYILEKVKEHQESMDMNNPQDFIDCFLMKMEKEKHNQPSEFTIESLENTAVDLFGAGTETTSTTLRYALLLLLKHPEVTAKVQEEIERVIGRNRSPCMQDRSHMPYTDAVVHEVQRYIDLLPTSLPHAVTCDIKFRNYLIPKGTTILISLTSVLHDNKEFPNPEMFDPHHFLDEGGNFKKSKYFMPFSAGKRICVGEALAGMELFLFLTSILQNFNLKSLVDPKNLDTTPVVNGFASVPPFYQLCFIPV
Cytochrome P450 2D6 (Homo sapiens), sequence (P10635 whole entry, looked up): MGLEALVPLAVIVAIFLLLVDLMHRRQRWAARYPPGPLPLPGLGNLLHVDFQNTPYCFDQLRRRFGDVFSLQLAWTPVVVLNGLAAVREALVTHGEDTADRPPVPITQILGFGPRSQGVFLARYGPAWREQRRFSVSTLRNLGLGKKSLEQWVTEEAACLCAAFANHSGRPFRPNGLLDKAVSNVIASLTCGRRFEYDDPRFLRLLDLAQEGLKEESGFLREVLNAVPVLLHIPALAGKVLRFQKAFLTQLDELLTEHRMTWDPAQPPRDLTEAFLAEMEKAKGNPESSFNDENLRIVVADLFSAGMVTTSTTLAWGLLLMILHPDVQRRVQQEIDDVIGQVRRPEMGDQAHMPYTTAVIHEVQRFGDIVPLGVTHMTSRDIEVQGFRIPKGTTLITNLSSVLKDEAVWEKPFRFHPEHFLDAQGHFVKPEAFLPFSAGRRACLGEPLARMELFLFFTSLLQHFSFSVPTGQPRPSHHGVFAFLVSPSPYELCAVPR

SMILES | Potency [1] | Potency [2] | Potency [3] | Potency [4]
O=C(NCCCn1ccnc1)c1cc(-c2ccco2)on1 | 8.49 µM (active) | 9.52 µM (active) | 14.5 µM (active) | 10.3 µM (active)
CN(C)C(=O)NC1(c2ccccc2)CCN(CCC[C@]2(c3ccc(Cl)c(Cl)c3)CCCN(C(=O)c3ccccc3)C2)CC1 | 3.38 µM (active) | 21.3 µM (active) | 3.25 µM (active) | 2.9 µM (active)
CC(C)OC(=O)N1CCC(Oc2ncnc3c2cnn3-c2ccc(S(C)(=O)=O)cc2F)CC1 | inactive | 3.79 µM (active) | inactive | inactive
O=C1c2ccc(Nc3ccc(F)cc3F)cc2CCc2ccc(OCC(O)CO)cc21 (stereo not given) | 26.8 µM (active) | 6.01 µM (active) | 16.3 µM (active) | 18.3 µM (active)
CCOC(=O)C1(CCOc2ccccc2)CCN(Cc2ccc(O)c(Cl)c2)CC1 | 0.425 µM (active) | 6.01 µM (active) | 23 µM (active) | 23 µM (active)
COc1c(C)cnc(Cn2cc(C#CCC(C)(C)O)c3c(Cl)nc(N)nc32)c1C | inactive | 2.39 µM (active) | 0.129 µM (active) | 0.145 µM (active)
Nc1nc2c(c(N3CC[C@@H](N)C3)n1)CCCc1ccccc1-2 | 3.38 µM (active) | inactive | 20.5 µM (active) | 18.3 µM (active)
COc1cc(CN(CCN)C(=O)c2cccs2)ccc1OCc1ccccc1 | 0.849 µM (active) | 10.7 µM (active) | 18.3 µM (active) | 20.5 µM (active)
C[C@@H](Nc1ncnc2[nH]c(-c3ccc(O)cc3)cc12)c1ccccc1 | 1.34 µM (active) | 1.2 µM (active) | 5.78 µM (active) and 11.8 µM (active) | 5.78 µM (active) and 10.5 µM (active)
Clc1ccc(Nc2nc3ccccc3c3nc(C4CCCCC4)[nH]c23)cc1Cl | inactive | 6.01 µM (active) | 16.3 µM (active) | 16.3 µM (active)
CCOc1nc(NC(=O)Cc2cc(OC)ccc2OC)cc(N)c1C#N | inactive | 0.301 µM (active) | inactive | inactive
C[C@@H](N[C@H]1CCCC[C@@H]1NC(=O)c1ccc(Cl)cc1)c1cccc2ccccc12 | 0.756 µM (active) | 12 µM (active) | 14.5 µM (active) | 9.16 µM (active)
CCCC(CCC)C(=O)Nc1ccn([C@@H]2O[C@H](CO)[C@@H](O)C2(F)F)c(=O)n1 | inactive | 8.49 µM (active) | 1.48 µM (active) | 0.934 µM (active)
C[C@H]1[C@H](/C=C/c2ccc(-c3ccccc3C#N)cn2)[C@@H]2[C@@H](C)OC(=O)[C@@H]2C[C@@H]1C | inactive | inactive | 14.5 µM (active) | 10.3 µM (active)
Cc1cc(C(=O)Nc2cc(Nc3ccc4c(/C=C/c5ccccn5)n[nH]c4c3)ccc2F)n(C)n1 | 7.56 µM (active) | 4.25 µM (active) | 7.28 µM (active) and 7.42 µM (active) | 9.16 µM (active) and 7.42 µM (active)
N#Cc1cc(CN2CCC(Nc3ncnc4sc(Cl)cc34)CC2)ccc1F | 1.51 µM (active) | inactive | 14.5 µM (active) | 20.5 µM (active)
COCCCNC(=O)c1ccc(Cn2c(=O)c3ccccc3n(Cc3ccc(C(C)C)cc3)c2=O)cc1 | inactive | 1.51 µM (active) | inactive | inactive
O=C(Nc1nc2ccc([N+](=O)[O-])cc2s1)C1CCCCC1 | 1.9 µM (active) | 19 µM (active) | 20.5 µM (active) | 12.9 µM (active)
Cc1ccccc1CN1CCn2c1nc1c(c2=O)CN(Cc2ccccc2)CC1 | 13.5 µM (active) | 8.49 µM (active) | inactive | inactive
O=S(=O)(N[C@H]1CCCC[C@@H]1N1CCOCC1)c1ccc(Cl)cc1 | 5.35 µM (active) | 5.35 µM (active) | inactive | inactive
O=C(NCCCN1CCOCC1)c1cnn2c(-c3ccccc3)cc(-c3ccccc3)nc12 | inactive | 3.79 µM (active) | inactive | inactive
CN(C)CCN(Cc1ccccc1)C(=O)c1cc(-c2ccc(F)cc2)n2nc(C(C)(C)C)cc2n1 | 16.9 µM (active) | 16.9 µM (active) | 3.25 µM (active) | 2.9 µM (active)
Cn1cc(-c2ccc(S(=O)(=O)n3ccc(/C=C/C(=O)Nc4ccccc4N)c3)cc2)cn1 | 2.68 µM (active) | 0.849 µM (active) | 649 nM (active) and 934 nM (active) | 649 nM (active) and 833 nM (active)
COc1ccc(Oc2c(Cl)cnn(-c3cc(C)cc(C)c3)c2=O)cc1 | inactive | 12 µM (active) | 11.5 µM (active) | 4.09 µM (active)
O=C(c1ccc(OC(F)F)c(C#Cc2ccccn2)c1)N1Cc2cccnc2C1 | 21.3 µM (active) | inactive | inactive | inactive
